Bioassay records as filed in PubChem BioAssay.
An excerpt weighted towards active compounds, which were near 9.5% of everything screened.
Pf growth 96h: inhibits malaria parasite growth, 96 h; P. falciparum luciferase reporter growth, 96 h; Potency, µM (titrated, usually from 28.7 µM), usual class: inhibitors; 320,000 compounds, 6.9% hits; active = well fitted inhibition curve with a large enough effect; inconclusive = small, poorly fitted or top-dose-only effect, or another doubt; inactive = no such curve, though single readings can be large or run the other way
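Readout is luminescence from an integrated firefly luciferase in P. falciparum. Red cells, 2% hematocrit and 0.05% parasitemia final, were cultured with compound through two parasite generations (96 hours) at 37 C, 5% CO2.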
SARS PLP yeast: SARS-CoV PLP inhibition in yeast; S. cerevisiae expressing SARS-CoV PLpro, growth rescue; Potency, µM (highest dose often 32.9 µM), usual class: activators; 330,000 compounds, 0.19% hits; also: nearly all actives have a fitted effect of over 55% in size
NS1 function inh: influenza NS1 inhibition. 270,000 compounds, 0.4% hits. Potency, µM (top dose mostly 46.1 µM); also: actives are rising curves; nearly all actives have a fitted effect of over 50% in size
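Growth recovery, yeast-based: influenza A NS1 expressed in S. cerevisiae causes slow growth, and suppressors are detected by OD600. The parent strain without NS1 is used as positive control.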
Pf growth 48h: P. falciparum growth inhibition at 48 hours (one generation) | Potency, µM (top dose mostly 28.7 µM), actives largely listed as inhibitors | 310,000 compounds, 5.9% hits | AID 504832 | P. falciparum luciferase growth in erythrocytes, 48 h; active = well fitted inhibition curve with a large enough effect; inconclusive = small, poorly fitted or top-dose-only effect, or another doubt; inactive = no such curve, though single readings can be large or run the other way
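Luciferase-expressing P. falciparum in infected erythrocytes (2% hematocrit, 0.1% parasitemia final) in RPMI 1640/0.5% Albumax were exposed to compound for 48 hours at 37 C, 5% CO2; growth read as luminescence.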
RE007 growth inh: less growth of the S. pombe RE007 Vpr strain; Potency, µM (series often up to 92.2 µM), most hits filed as inhibitors; 360,000 compounds, 0.21% hits; S. pombe RE007 Vpr strain, BacTiter-Glo ATP luminescence, 24 h; AID 651644; active = well fitted falling curve with a large enough effect; inconclusive = small, poorly fitted or top-dose-only effect; inactive = no such curve, though single readings can be large or run the other way; also: nearly all actives have a fitted effect of over 50% in size
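Fission yeast RE007 carrying one integrated HIV-1 vpr copy, seeded at OD 0.01 in PMG+AL medium with 23 nL pinned compound. Grown 24 h at 30 degrees; viability read by BacTiter-Glo luminescence after 5 min.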
Of the large screens only hits and unclear results are named; the others gave an inactive call; ! = not confirmed by another sample. Unless noted, calls follow the shape of the full dose curve.

COc1ccc(CCN2C(=O)c3[nH]nc(-c4ccccc4O)c3C2c2cccc(Cl)c2)cc1 (configuration not stated)	Pf growth 96h 1.85µM, Pf growth 48h 3.29µM
COc1ccc(C(=O)NC(=O)COC(=O)C2CC2C)cc1 (configuration not stated)	none (no result: Pf growth 96h, NS1 function inh, Pf growth 48h)
CN(CC(=O)Nc1cccc(F)c1)C(=O)CCCN1C(=O)c2cccc3cccc(c23)C1=O	none (no result: NS1 function inh)
COCCn1c(N)c(N(Cc2ccccc2)C(=O)COc2ccc(F)cc2Cl)c(=O)[nH]c1=O	none (no result: NS1 function inh)
CCCCN1C(=O)NC(=O)C2(Cc3c(nc4ccccn4c3=O)N3CCc4ccccc4C32)C1=O (configuration not stated)	Pf growth 48h inconclusive
COC(=O)[C@H](Cc1ccccc1)NC(=O)Cn1cnc2c(NCc3ccccc3)ncnc21	none (no result: Pf growth 96h, NS1 function inh, Pf growth 48h)
CCCCOc1ccc(C(=O)NCC(=O)NCCOc2ccccc2OC)cc1	none (no result: NS1 function inh)
COc1ccc(NC(=O)CSc2nnc(Cc3cccn3C)n2-c2ccc(OC)cc2)cc1	Pf growth 96h inconclusive, Pf growth 48h inconclusive
Oc1cccc(/C=N/N=C/c2cccc(O)c2O)c1O	Pf growth 96h inconclusive, Pf growth 48h 13µM
C/C(=N\NC(=O)c1ccccc1Cl)c1ccccn1	Pf growth 48h 1.7µM, RE007 growth inh inconclusive
COc1cccc(NC(=O)C2CCN(C(=O)[C@@H]3Cc4ccccc4CN3)CC2)c1	Pf growth 96h inconclusive, Pf growth 48h inconclusive
COc1ccc(O[C@H]2C=C[C@@H](c3ccccc3)O[C@@H]2COC(=O)CC/C(C)=N/O[C@@H](C)c2cn([C@H](CO)Cc3ccccc3)nn2)cc1	Pf growth 96h inconclusive, Pf growth 48h inconclusive (no result: RE007 growth inh)
O=C(Nc1ccccc1C(=O)O)c1ccc(NC(=O)C2CC2)cc1	Pf growth 96h inconclusive, RE007 growth inh inconclusive
Cc1cccc2sc(N(CCCN(C)C)C(=O)CCc3ccccc3)nc12	Pf growth 96h 1.85µM, Pf growth 48h inconclusive
CC(=O)N(CCc1ccccc1)Cc1cc2ccc(C)c(C)c2[nH]c1=O	Pf growth 96h inconclusive
CCCC[C@]12Cc3cc(OC)c(OC)cc3C(O1)c1c(cc(-c3ccccc3)oc1=O)O2	Pf growth 96h 1.51µM, Pf growth 48h inconclusive (no result: RE007 growth inh)
O=C(Nc1ccc(NC(=O)C2CC2)cc1)c1cccs1	Pf growth 96h 10.4µM
O=C(CC1SC(N2CCOCC2)=NC1=O)Nc1cccc(C(F)(F)F)c1 (configuration not stated)	none (no result: Pf growth 96h, NS1 function inh, Pf growth 48h)
Cn1c(N2CCCC2)nc2c1c(=O)n(Cc1ccc(Cl)cc1)c(=O)n2C	Pf growth 96h inconclusive, Pf growth 48h inconclusive
CCC(NC(=O)NC1=NCCS1)(C(F)(F)F)C(F)(F)F	Pf growth 96h 0.208µM
O=C(CCOc1ccccc1)Nc1ccnn1C1CCN(CCc2ccccc2)CC1	Pf growth 96h 13.1µM
Fc1ccc(-c2nc3c4ccccc4ccn3c2Cc2cccc(Cl)c2)cc1	none (no result: Pf growth 96h, SARS PLP yeast, NS1 function inh, Pf growth 48h)
CCc1nnc(NC(=O)c2cc(Cl)ccn2)s1	Pf growth 96h 5.9µM, Pf growth 48h inconclusive, RE007 growth inh inconclusive
Cc1ccc(C(=O)NCc2ccco2)c(C)c1	Pf growth 96h 11.7µM
C[C@H]1CC[C@H]2C(=O)N3[C@H](c4cccc(N5CCCC5=O)c4)[C@@H](C)CC[C@H]3C(=O)N2[C@@H]1c1cccc(N2CCCC2=O)c1	Pf growth 96h inconclusive, Pf growth 48h inconclusive (no result: RE007 growth inh)
O[C@H]1CN(CC2CCCCC2)[C@@H](c2ccc(Cl)cc2)C[C@@H]1n1cc(C2CC2)nn1	none (no result: Pf growth 96h, SARS PLP yeast, NS1 function inh, Pf growth 48h)
COc1ccc(-c2cc3cc(-c4cc(OC)c(OC)c(OC)c4)ccc3o2)cc1	none (no result: NS1 function inh)
COc1cc(-c2c(C#N)c(N)nc(SCc3ccncc3)c2C#N)cc(OC)c1OC	Pf growth 96h inconclusive, Pf growth 48h 13.1µM
O=C(NC1CCN(Cc2ccc(Cl)cc2Cl)CC1)c1ccccc1	Pf growth 96h 2.9µM
CCC(C)c1ccccc1N1CC(C(=O)Nc2ccc(C)c(S(=O)(=O)N3CCOCC3)c2)CC1=O (configuration not stated)	Pf growth 96h inconclusive, Pf growth 48h 13.1µM (no result: NS1 function inh)
CC1(C)S[C@@H]2[C@H](NC(=O)COc3ccccc3)C(=O)N2[C@H]1C(=O)O	none (no result: SARS PLP yeast, NS1 function inh, RE007 growth inh)
CCc1ccc(NC(=O)C2(c3ccccc3)CC2(Cl)Cl)cc1 (configuration not stated)	Pf growth 96h 3.3µM, Pf growth 48h inconclusive
CCN(c1ccccc1)S(=O)(=O)c1ccc(OC)c(NC(=O)Cc2ccccc2OC)c1	Pf growth 96h 13µM, Pf growth 48h 12µM (no result: NS1 function inh)
COc1ccc(OC)c(NC(=O)C(C)OC(=O)c2cc3ccccc3[nH]2)c1 (configuration not stated)	none (no result: Pf growth 96h, SARS PLP yeast, NS1 function inh, Pf growth 48h)
CCn1nc(C)c(CN2CCC(n3nccc3NC(=O)Cc3ccccc3)CC2)c1C	Pf growth 96h 11.7µM
CC(CC(=O)NC1CCCCC1)S(=O)(=O)c1ccc2c(c1)NC(=O)CO2 (configuration not stated)	Pf growth 96h 13.1µM
CCOc1ccc2nc(NC(=O)CSc3nnnn3C3CCCCC3)sc2c1	Pf growth 96h 4.1µM
COc1ccc2c(c1)CC1(CN2C)C(=O)NC(=O)N(c2ccc(C)cc2)C1=O (configuration not stated)	none (no result: Pf growth 96h)
c1ccc(Nc2nc(NCc3ccco3)c3ccccc3n2)cc1	Pf growth 96h inconclusive, Pf growth 48h inconclusive
CCCCCCCCN1CC(Cc2cc3ccccc3c3ccccc23)N(c2ccccc2)c2ccccc2C1=O (configuration not stated)	none (no result: Pf growth 96h, SARS PLP yeast, NS1 function inh, Pf growth 48h)
C#CCOCCOCCOCCNc1nc(N2CCN(C(=O)[C@H](Cc3cc4ccccc4[nH]3)n3cc([C@@H](N)CC(C)C)nn3)CC2)nc(N2CCN(C(=O)[C@H](Cc3cc4ccccc4[nH]3)n3cc([C@@H](N)CC(C)C)nn3)CC2)n1	Pf growth 96h 4.1µM, Pf growth 48h 2.6µM
COc1ccccc1N(C)S(=O)(=O)c1ccc(Cl)c(C(=O)Nc2cccc(C)n2)c1	Pf growth 96h 2.33µM, Pf growth 48h 2.08µM (no result: NS1 function inh)
CCCNC(=O)c1ccc(N2CCC3(CC2)CC(c2cccc(Br)c2)=NO3)c(NC(=O)c2ccccc2)c1	Pf growth 96h 12µM, Pf growth 48h 9.3µM (no result: NS1 function inh)
CSc1nc2ccccc2n1CC(=O)Nc1ccc(C)c(C)c1	none (no result: Pf growth 96h)
COc1ccc(CCNC(=O)c2cc(S(=O)(=O)N3CCCCCC3)ccc2OC)cc1OC	Pf growth 96h 13µM, Pf growth 48h inconclusive (no result: NS1 function inh)
